# Reference: PMC4336329 (PLoS ONE, 2015)
# About 14,000 (4.5%) of roughly 310,000 compounds showed an effect of 50% or more. The effect is printed as a negative number. The sample holds strong results, similar compounds and a random draw of the others, so the mix is not that of the screen.
# Biological target: human ether-à-go-go-related gene (hERG) potassium channel (human, UniProt Q12809)
# Experiment: primary screen, population patch clamp on CHO cells stably expressing hERG; higher = less effect of the substance
# 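Note: peak tail current of the secondary pulse compared with the same well before compound.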
# Sequence of human ether-à-go-go-related gene (hERG) potassium channel (Q12809 whole entry, looked up): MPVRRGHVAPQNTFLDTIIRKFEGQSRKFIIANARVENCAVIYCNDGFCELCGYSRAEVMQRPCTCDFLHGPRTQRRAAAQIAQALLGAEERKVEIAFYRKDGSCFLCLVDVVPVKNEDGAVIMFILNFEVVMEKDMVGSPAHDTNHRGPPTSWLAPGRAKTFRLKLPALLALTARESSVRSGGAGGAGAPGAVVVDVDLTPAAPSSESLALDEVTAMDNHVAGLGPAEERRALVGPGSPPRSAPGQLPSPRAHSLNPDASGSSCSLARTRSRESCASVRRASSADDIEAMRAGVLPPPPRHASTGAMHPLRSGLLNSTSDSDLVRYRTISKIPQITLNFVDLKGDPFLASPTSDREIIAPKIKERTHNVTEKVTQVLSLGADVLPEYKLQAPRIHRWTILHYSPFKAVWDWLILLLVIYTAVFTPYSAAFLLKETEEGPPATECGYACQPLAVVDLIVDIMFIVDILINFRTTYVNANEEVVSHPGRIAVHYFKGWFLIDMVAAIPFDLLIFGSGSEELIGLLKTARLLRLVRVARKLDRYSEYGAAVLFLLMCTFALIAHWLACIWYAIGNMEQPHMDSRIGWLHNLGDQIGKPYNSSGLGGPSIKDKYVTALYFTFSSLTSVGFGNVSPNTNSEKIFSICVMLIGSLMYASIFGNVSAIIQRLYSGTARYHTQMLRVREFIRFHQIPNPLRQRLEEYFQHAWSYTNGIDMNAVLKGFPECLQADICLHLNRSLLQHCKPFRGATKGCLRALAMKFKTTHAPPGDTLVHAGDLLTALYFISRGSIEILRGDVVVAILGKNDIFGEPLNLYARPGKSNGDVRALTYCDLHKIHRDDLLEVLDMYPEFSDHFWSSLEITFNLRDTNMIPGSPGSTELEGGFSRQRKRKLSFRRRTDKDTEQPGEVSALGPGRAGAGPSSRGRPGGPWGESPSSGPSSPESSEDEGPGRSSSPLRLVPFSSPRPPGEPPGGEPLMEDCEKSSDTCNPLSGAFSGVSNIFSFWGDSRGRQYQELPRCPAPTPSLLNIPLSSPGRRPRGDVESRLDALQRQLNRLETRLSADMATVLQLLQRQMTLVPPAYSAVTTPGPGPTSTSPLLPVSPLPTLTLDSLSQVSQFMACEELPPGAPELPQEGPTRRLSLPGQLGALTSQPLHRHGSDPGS
row,SMILES,"hERG current change (%, negative = inhibition) at 10uM [%]"
1,CCOC(=O)C1(Cc2ccc(OC)cc2)CCN(C(=O)c2cncs2)CC1,-17.6
2,O=C(NCCN1CCCC1)C1(S(=O)(=O)c2ccc(Cl)cc2)CC1,11.7
3,Cc1c(C)c2ccc(OCC(=O)N3CCN(C(=O)C4COc5ccccc5O4)CC3)cc2oc1=O (stereo not drawn),-60.9
4,CCCCn1c(=O)[nH]c(=O)c2c1nc(COc1ccc(C#N)cc1)n2CCC,-57.2
5,CCCCN1C(=O)c2ccc(C(=O)Nc3ccccc3N3CCOCC3)cc2C1=O,7.18
6,COc1ccc(NC(=O)CC2SC(=O)NC2=O)cc1 (stereo not drawn),26.8
7,COc1ccc(S(=O)(=O)NCC2CCCN(C(=O)CCC(F)(F)F)C2)cc1 (stereo not drawn),2.06
8,Cc1[nH]c(C)c(S(=O)(=O)Nc2ccccc2Cl)c1C(=O)N1CCCC1,15.7
9,COc1ccc(CCn2c(N)c(C(=O)NCc3ccco3)c3nc4ccccc4nc32)cc1,0.65
10,O=[N+]([O-])c1ccccc1-n1cnc2ccccc21,-18.2
11,COc1ccc(NC(=O)c2ccccc2NC(=O)c2ccco2)c(OC)c1,-73.4
12,COc1cc2nc(N(CCCN(C)C)C(=O)c3ccc(C(=O)c4ccccc4)cc3)sc2cc1OC.Cl,-70.4
13,CCC(CC)NC(=O)c1cc(S(=O)(=O)N2CCCCC2)ccc1N1CCOCC1,-20.3
14,O=C(NCCCn1ccnc1)/C(=C/c1cccnc1)NC(=O)c1ccco1,4.25
15,CN(C)c1cc[n+](CC(O)C[n+]2ccc(N(C)C)cc2)cc1.[O-][Cl+3]([O-])([O-])[O-],15.9
16,CC(C)c1ccc(NC(=O)CCS(=O)(=O)c2cccc3nonc23)cc1,1.81
17,Cc1c(NC(=O)COC(=O)C23CC4CC(CC(O)(C4)C2)C3)c(=O)n(-c2ccccc2)n1C,10.1
18,CC(NC(=O)C(=O)NCc1cccs1)c1ccccc1 (stereo not drawn),16.9
19,CCN(CC)C(C(=O)Nc1ccc(C(C)C)cc1)c1ccc2c(c1)OCO2 (stereo not drawn),-9.99
20,NC1=NC(=O)/C(=C/c2ccccc2OS(=O)(=O)c2ccccc2)S1,5.2
21,CC(=O)Nc1ccccc1NC(=O)COc1cccc2ccccc12,18.9
22,COc1ccc(NC(=S)N(CCC(C)C)C2CCN(C(C)C)CC2)cc1Cl,-68.1
23,COc1cc(C(=O)NC2CCCC2)c(Br)c(OC)c1OC,7.61
24,Cc1occc1C(=O)Nc1ccc(Br)cc1F,2.03
25,Cc1ccc(NC(=O)N(CCCN2CCOCC2)Cc2cc3cc4c(cc3[nH]c2=O)OCO4)cc1,-42
26,Cc1cccc(C(=O)NC2CCN(CC(=O)Nc3ccccc3Cl)CC2)c1,-49
27,CC(C)N(CCn1cnc2c([nH]c3ccccc32)c1=O)C(C)C,-68.1

row,SMILES,"hERG current change (%, negative = inhibition) at 10uM [%]"
1,OCC1(Cc2ccccc2)CCN(Cc2cnn(-c3ccccc3F)c2)CC1,-41.9
2,O=C(O)c1ccc(Nc2cccc(F)c2)c([N+](=O)[O-])c1,17.7
3,Cc1nc2sc(C(=O)O)c(N)c2c2c1COC(C)(C)C2,9.19
4,Cc1ccc(Nc2nc(N)nc(CCl)n2)c(C)c1,16.1
5,CCOc1cc(CNCc2ccccn2)cc(Cl)c1OC.Cl,29.6
6,Cc1ccc(C)c(-n2cc(CN3CCN(C(=O)c4ncn[nH]4)CC3)c(-c3ccccc3)n2)c1,-30.7
7,COc1ccc(C(=O)OCC(=O)c2ccc(C3CCCCC3)cc2)cc1,5.66
8,CSc1ccc(/C=N/NC(=O)CN2CCN(Cc3ccccc3Cl)CC2)cc1,-37.5
9,O=C(c1ccc(Cl)cc1)C1CCCN(Cc2ccc3ncccc3c2)C1 (stereo not drawn),-64.3
10,COc1ccc(N2CCC(N3CCN(C)C(CCO)C3)CC2)cc1 (stereo not drawn),10.2
11,CCCC1=C(C(=O)OCC)C(c2ccc(F)cc2)n2ncnc2N1 (stereo not drawn),-21.3
12,Cc1nn(Cc2ccc([N+](=O)[O-])cc2)c(=O)n1N(C)c1ncc(C(F)(F)F)cc1Cl,-3.46
13,O=C(c1cc2ncccn2n1)N1CCc2c([nH]c3ccccc23)C1c1ccccc1F (stereo not drawn),-5.11
14,COc1ccc(CC(=O)N2CCc3cc(OC)c(OC)cc3C2O)cc1OC (stereo not drawn),8.05
15,Cc1cc(C)nc(NS(=O)(=O)c2ccc(NC(=O)c3ccc4c(c3)OCO4)cc2)n1,-0.197
16,CN1CCN(C(=O)/C(=C/c2ccccc2Cl)NC(=O)c2ccccc2)CC1,-10.8
17,COc1ccccc1CNC(=O)c1ccc(OC(C)C)cc1,17.6
18,N=c1c(C(=O)NCC2CCCO2)cc2c(=O)n3ccccc3nc2n1Cc1ccccc1 (stereo not drawn),-75.3
19,O=[N+]([O-])c1ccc(Oc2ccc(/C=N/O)cc2)nc1,0.3
20,COc1ccc2c(c1)C=C(CN1CCN(C(C)C)C(CCO)C1)CO2 (stereo not drawn),5.68
21,CCOC(=O)[C@@H]1[C@H]2COc3cc(OC)ccc3[C@@H]2N2C(=O)N(c3ccc(C(F)(F)F)cc3)C(=O)[C@]12C,15.1
22,CCCCC(=O)Nc1cc(C)c2c(=O)oc3ccccc3c2n1,4.39
23,O=C(O)CC(NC(=O)COc1ccccc1)c1cccc([N+](=O)[O-])c1 (stereo not drawn),18.8
24,COc1c(Cl)cc(Cl)cc1C(=O)Nc1ccccc1N1CCN(C(C)=O)CC1,3.01
25,c1ccc(OCCCCN2CCCCC2)cc1,1.35
26,COc1cc(Br)cc(/C=C/c2ccc3cccc(O)c3n2)c1OC,11.4
27,COc1ccc(Nc2nc(N)nc(CN3CCN(c4ccc(F)cc4)CC3)n2)cc1,-69.5
